Assay results published in ChEMBL document CHEMBL1961873, “Compounds: GSK PKIS; Assays: Nanosyn kinase panel” (2012).

Columns and labels:
[1] = molecular target: T1, 3-phosphoinositide-dependent protein kinase 1 (Homo sapiens) (UniProt O15530); conditions: at 0.1 µM;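 note: values are mean inhibition of PDK1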
T1 sequence (whole entry): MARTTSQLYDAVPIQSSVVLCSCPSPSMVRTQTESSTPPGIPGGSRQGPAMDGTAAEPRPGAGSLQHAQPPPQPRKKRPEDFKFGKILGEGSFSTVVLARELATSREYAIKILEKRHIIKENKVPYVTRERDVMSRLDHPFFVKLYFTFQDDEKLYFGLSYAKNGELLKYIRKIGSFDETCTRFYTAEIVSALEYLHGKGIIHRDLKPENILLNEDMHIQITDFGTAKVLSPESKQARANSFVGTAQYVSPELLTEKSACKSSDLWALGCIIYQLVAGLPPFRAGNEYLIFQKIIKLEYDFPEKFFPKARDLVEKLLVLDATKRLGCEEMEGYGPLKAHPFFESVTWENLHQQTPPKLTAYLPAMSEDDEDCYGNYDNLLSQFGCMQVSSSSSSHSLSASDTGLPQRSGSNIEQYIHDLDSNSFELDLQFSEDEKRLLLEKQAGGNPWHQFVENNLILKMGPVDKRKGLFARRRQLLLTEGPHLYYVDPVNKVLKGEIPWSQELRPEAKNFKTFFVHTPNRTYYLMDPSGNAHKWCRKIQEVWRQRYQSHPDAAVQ

[2] = molecular target: cAMP-dependent protein kinase catalytic subunit alpha (Homo sapiens) (UniProt P17612); conditions: at 0.1 µM
[3] = molecular target: cAMP-dependent protein kinase catalytic subunit alpha (Homo sapiens) (UniProt P17612); conditions: at 1 µM
[4] = molecular target: Protein kinase C alpha type (Homo sapiens) (UniProt P17252); conditions: at 0.1 µM
[5] = molecular target: Protein kinase C alpha type (Homo sapiens) (UniProt P17252); conditions: at 1 µM
[6] = molecular target: Protein kinase C beta type (Homo sapiens) (UniProt P05771); conditions: at 0.1 µM
Protein kinase C beta type (Homo sapiens), sequence (P05771 2-671 limits assumed): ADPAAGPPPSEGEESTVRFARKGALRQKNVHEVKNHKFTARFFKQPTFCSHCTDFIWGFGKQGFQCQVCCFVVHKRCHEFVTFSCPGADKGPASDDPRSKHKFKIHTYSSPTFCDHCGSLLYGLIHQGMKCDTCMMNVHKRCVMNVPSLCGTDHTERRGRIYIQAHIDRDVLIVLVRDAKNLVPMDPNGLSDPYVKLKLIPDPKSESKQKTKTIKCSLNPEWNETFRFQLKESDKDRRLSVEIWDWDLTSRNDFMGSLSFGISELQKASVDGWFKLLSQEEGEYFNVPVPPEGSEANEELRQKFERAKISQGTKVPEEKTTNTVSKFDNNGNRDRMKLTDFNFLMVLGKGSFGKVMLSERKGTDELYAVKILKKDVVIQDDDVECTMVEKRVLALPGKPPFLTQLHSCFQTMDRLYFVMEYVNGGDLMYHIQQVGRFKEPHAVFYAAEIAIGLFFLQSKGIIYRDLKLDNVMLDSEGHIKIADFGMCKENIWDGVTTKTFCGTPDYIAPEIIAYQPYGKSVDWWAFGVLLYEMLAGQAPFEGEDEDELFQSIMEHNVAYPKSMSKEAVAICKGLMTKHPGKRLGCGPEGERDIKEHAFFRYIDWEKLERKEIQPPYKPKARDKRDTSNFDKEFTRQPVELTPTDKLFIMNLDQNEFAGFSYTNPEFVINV

[7] = molecular target: Protein kinase C beta type (Homo sapiens) (UniProt P05771); conditions: at 1 µM
[8] = molecular target: Protein kinase C eta type (Homo sapiens) (UniProt P24723); conditions: at 0.1 µM
Protein kinase C eta type (Homo sapiens), sequence (P24723 whole entry): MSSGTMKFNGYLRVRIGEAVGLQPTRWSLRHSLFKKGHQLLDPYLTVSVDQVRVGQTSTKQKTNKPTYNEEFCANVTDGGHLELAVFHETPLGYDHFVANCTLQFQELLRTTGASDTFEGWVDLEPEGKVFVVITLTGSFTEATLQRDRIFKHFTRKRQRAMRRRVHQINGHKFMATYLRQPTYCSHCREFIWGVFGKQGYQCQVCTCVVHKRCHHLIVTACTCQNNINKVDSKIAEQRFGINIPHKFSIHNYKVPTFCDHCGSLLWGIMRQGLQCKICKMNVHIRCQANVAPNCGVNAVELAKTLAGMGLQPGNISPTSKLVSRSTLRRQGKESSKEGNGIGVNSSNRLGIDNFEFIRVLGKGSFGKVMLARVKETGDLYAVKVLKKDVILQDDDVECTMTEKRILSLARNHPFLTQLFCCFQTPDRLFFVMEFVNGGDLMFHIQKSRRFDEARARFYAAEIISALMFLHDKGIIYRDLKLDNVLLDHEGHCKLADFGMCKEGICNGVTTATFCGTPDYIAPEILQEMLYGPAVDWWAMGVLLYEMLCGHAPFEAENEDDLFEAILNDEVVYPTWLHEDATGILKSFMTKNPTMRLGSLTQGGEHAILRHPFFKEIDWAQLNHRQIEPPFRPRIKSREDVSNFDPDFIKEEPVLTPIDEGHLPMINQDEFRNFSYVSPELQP

[9] = molecular target: Protein kinase C eta type (Homo sapiens) (UniProt P24723); conditions: at 1 µM
[10] = molecular target: Protein kinase C gamma type (Homo sapiens) (UniProt P05129); conditions: at 0.1 µM
[11] = molecular target: Protein kinase C gamma type (Homo sapiens) (UniProt P05129); conditions: at 1 µM
[12] = molecular target: T2, Protein kinase C iota type (Homo sapiens) (UniProt P41743); conditions: at 0.1 µM
T2 sequence (whole entry): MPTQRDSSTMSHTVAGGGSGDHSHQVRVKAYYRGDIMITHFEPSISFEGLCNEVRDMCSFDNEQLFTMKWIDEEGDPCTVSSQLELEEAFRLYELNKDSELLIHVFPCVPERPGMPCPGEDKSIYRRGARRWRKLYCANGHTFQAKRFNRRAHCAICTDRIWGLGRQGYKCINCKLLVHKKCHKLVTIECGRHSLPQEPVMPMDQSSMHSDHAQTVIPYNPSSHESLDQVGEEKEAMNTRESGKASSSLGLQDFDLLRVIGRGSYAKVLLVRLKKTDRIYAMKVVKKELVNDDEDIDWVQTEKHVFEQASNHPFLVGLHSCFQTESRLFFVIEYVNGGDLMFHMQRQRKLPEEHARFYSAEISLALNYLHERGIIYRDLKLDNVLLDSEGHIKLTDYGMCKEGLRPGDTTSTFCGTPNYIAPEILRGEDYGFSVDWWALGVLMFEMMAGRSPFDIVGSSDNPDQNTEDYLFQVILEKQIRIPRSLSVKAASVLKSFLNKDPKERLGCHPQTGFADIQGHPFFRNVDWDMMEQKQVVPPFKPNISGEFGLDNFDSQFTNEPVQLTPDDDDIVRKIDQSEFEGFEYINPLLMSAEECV

[13] = molecular target: T2, Protein kinase C iota type (Homo sapiens); conditions: at 1 µM
[14] = molecular target: Protein kinase C theta type (Homo sapiens) (UniProt Q04759); conditions: at 0.1 µM
Protein kinase C theta type (Homo sapiens), sequence (Q04759 whole entry, looked up): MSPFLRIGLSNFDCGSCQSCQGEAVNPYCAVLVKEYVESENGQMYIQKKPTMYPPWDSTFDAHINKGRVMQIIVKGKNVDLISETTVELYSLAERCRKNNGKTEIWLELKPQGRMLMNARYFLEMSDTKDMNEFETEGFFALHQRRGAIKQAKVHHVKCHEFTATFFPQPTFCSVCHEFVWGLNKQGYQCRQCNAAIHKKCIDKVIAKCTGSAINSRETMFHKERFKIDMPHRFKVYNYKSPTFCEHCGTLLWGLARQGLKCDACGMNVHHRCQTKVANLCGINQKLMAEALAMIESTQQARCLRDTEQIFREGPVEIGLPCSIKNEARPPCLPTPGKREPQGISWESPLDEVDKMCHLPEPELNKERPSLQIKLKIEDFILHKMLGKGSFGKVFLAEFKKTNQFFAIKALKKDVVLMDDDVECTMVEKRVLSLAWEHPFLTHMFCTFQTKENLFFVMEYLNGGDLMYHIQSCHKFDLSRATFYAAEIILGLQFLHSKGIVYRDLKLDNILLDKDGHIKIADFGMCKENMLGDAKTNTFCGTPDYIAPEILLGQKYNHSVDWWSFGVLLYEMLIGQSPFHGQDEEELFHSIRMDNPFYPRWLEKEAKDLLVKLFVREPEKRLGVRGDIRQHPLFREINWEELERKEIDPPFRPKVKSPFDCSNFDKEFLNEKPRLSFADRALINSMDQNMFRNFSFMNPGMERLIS

[15] = molecular target: Protein kinase C theta type (Homo sapiens) (UniProt Q04759); conditions: at 1 µM
[16] = molecular target: Protein kinase C beta type (Homo sapiens) (UniProt P05771); conditions: at 0.1 µM; remark: listed apart in the source
[17] = molecular target: Protein kinase C beta type (Homo sapiens) (UniProt P05771); conditions: at 1 µM; remark: listed apart in the source
[18] = molecular target: T3, Serine/threonine-protein kinase D1 (Homo sapiens) (UniProt Q15139); conditions: at 0.1 µM
T3 sequence (whole entry): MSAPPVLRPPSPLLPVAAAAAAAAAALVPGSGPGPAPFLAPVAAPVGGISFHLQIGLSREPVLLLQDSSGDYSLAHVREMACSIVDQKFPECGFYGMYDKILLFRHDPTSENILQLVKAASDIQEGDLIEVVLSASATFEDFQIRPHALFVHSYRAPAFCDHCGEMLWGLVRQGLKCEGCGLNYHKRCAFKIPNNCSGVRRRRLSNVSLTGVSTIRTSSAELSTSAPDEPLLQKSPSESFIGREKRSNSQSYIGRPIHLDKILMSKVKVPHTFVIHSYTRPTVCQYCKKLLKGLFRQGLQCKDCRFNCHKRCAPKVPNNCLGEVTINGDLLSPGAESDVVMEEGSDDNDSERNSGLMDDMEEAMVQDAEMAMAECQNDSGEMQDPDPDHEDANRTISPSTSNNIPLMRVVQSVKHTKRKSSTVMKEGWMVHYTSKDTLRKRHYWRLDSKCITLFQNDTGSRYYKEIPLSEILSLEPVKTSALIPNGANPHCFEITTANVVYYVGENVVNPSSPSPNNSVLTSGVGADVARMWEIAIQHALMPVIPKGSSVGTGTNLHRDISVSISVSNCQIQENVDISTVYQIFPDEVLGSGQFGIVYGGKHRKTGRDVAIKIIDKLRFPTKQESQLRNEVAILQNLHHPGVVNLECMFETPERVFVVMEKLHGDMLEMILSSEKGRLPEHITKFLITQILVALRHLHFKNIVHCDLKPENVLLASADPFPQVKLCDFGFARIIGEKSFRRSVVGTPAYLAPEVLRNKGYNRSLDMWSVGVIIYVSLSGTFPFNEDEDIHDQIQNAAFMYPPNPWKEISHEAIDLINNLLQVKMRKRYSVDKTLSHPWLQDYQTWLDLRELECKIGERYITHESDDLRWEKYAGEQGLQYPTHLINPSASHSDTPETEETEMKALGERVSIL

[19] = molecular target: T3, Serine/threonine-protein kinase D1 (Homo sapiens); conditions: at 1 µM
[20] = molecular target: T4, Serine/threonine-protein kinase D2 (Homo sapiens) (UniProt Q9BZL6); conditions: at 0.1 µM;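 note: reported percent inhibition values are means, part of the GSK PKIS kinase panel screen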
T4 sequence (whole entry): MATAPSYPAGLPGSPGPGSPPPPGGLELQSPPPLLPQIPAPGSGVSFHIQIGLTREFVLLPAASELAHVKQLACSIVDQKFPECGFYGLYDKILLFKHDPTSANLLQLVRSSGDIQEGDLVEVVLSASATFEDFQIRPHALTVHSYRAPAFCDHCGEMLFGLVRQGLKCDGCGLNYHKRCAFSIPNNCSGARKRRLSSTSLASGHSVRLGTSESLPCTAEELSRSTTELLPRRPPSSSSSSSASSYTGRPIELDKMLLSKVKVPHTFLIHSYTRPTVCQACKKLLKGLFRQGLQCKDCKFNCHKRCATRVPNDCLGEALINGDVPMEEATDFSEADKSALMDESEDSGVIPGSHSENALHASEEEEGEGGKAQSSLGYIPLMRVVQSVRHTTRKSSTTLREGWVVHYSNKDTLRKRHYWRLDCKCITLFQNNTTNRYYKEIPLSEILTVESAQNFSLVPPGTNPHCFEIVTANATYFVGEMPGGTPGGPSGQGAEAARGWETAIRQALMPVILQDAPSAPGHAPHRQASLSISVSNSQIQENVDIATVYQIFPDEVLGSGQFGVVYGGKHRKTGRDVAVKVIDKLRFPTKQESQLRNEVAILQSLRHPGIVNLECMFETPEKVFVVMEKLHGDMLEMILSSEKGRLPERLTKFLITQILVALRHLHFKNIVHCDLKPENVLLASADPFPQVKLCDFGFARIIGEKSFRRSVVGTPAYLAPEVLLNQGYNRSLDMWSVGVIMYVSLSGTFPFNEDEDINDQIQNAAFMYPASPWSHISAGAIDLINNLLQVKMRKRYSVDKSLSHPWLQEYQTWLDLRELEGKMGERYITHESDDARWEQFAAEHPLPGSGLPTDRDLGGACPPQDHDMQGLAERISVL

Structure (SMILES)	inhibition [1] [%]	inhibition [2] [%]	inhibition [3] [%]	inhibition [4] [%]	inhibition [5] [%]	inhibition [6] [%]	inhibition [7] [%]	inhibition [8] [%]	inhibition [9] [%]	inhibition [10] [%]	inhibition [11] [%]	inhibition [12] [%]	inhibition [13] [%]	inhibition [14] [%]	inhibition [15] [%]	inhibition [16] [%]	inhibition [17] [%]	inhibition [18] [%]	inhibition [19] [%]	inhibition [20] [%]
CCn1c(-c2nonc2N)nc2cncc(C(=O)N3CC[C@H](N)C3)c21	9.36	49.1	82.2	5.69	45.5	43.9	74.5	51.2	88.3	6.77	41.1	8.94	40	5.26	23.8	11.4	45.6	4.56	9.27	6.65
Cc1cccc(-c2n[nH]cc2-c2ccc3ncccc3n2)n1	1.02	1.12	1.28	0.19	-0.46	0.17	0.39	-0.08	2.61	-0.61	0.55	0.4	-1.7	0.33	-0.49	0.52	0.49	2.77	32.8	5.63
CCn1c(-c2nonc2N)nc2cncc(C(=O)N3CCNCC3)c21	2.8	4.17	8.74	0.92	1.73	2.12	4.3	6.14	4.16	1.3	0.03	1.74	0.89	3.06	3.7	1.85	3.67	5.23	6.72	5.57
Nc1ncnc2occ(-c3ccc(NC(=O)Nc4cccc(C(F)(F)F)c4)cc3)c12	-1.02	2.38	4.85	0.88	1.68	0.7	12.6	0.55	6.96	-0.58	2.18	3.47	3.34	2.55	2.66	1.71	2.2	5.29	7.85	5.02
CNC(=O)c1cncc(/C=C/c2c(Cl)cccc2Cl)c1	0.01	-1.08	-1.47	-3.64	-2.28	0.07	0.23	3.81	5.49	0.61	1.44	0.96	0.96	1.94	1.94	0.86	1.27	2.34	5	1.54
Cc1nn(C)c2cc(N(C)c3ccnc(Nc4cccc(S(N)(=O)=O)c4)n3)ccc12	1.33	2.03	6.18	1	6.39	1.44	6	4.55	2.34	4.1	10.3	2.3	3.87	1.21	2.49	2.72	6.99	2.29	4.44	3.66
